Records with an inconclusive call do not appear. Some structures have more than one record in an assay (separate samples or runs), and their calls can disagree. Active and inactive are the calls of the source. Unless noted, the call rests on the fitted dose curve.

The nature of assay [1]: Nuclear factor erythroid 2-related factor 2/antioxidant responsive element (Nrf2/ARE) small molecule agonists: qHTS cell viability counter screen in human keratinocytes (AID 1919968; active means well fitted curve in the direction sought with a large enough effect in the repeat runs; an effect the other way counts as inactive or inconclusive; further: nearly all actives have a fitted effect of over 55% in size; further: potency means the concentration at half of the fitted maximal effect). The procedure, abridged: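 After a 5 h attachment period, ARE-reporter keratinocytes were dosed with compounds in DMSO and then cultured 23 h at 37 C. Cell viability came from CellTiter-Fluor signal read after a further 1 h.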
A general note: In qHTS, concentration-response curves come from the screen itself.

Assay [2] in a line: Nuclear factor erythroid 2-related factor 2/antioxidant responsive element (Nrf2/ARE) small molecule agonists: luciferase reporter gene qHTS assay in human keratinocytes (AID 1919969). Further: nearly all actives have a fitted effect of over 35% in size.
Assay [3] addresses Gonadotropin-releasing hormone receptor (Homo sapiens) (UniProt P30968). Kind of assay: Human gonadotropin-releasing hormone receptor (GnRHR) small molecule agonists, calcium flux assay in GnRHR-HEK293 cells (AID 1920063). Further: nearly all actives have a fitted effect of over 35% in size. The procedure, abridged:
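We seeded human GnRHR-expressing HEK293 cells for 18 hours, loaded them with calcium dye for an hour at 37 C, added test compounds, and recorded fluorescence intensity kinetically for three minutes.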
(In general: Calcium assays in cells follow changes in intracellular calcium, usually with a dye or a luminescent sensor.)

Assay [4] deals with KiSS-1 receptor (Homo sapiens) (UniProt Q969F8). Kind of assay: Human kisspeptin (KISS1R) small molecule agonists, calcium flux assay in KISS1R-HEK293 cells (AID 1920064; active means well fitted curve in the direction sought with a large enough effect in the repeat runs; an effect the other way counts as inactive or inconclusive). In a few lines:
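Kinetic calcium assay, 1 s sampling over 3 min at Ex/Em 480/540, in HEK293 cells engineered with human KISS1R; compounds delivered in DMSO after 1 h dye loading.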

The nature of assay [5]: G protein-coupled receptor (GPCR) small molecule agonists, calcium flux assay: HEK293 wild type cell line counter screen (AID 1920065). In a few lines:
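Calcium-sensitive dye, loaded 1 h at 37 C into cells cultured 18 h, reports compound-evoked calcium release as fluorescence (Ex/Em 480/540), measured over 3 min. Agonist mode; 15-point titrations, triplicate.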

Assay [6] is described as follows: p53 small molecule agonists, cell-based qHTS assay with human liver microsomes (AID 1963577).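 Further: p53 response element beta-lactamase reporter cells with liver microsomes plus NADPH.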 The procedure, abridged: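 With metabolic activation: human liver microsomes (0.5 mg/mL final) plus NADPH (0.5 mg/mL final) added alongside compounds to p53RE-bla cells; 16 h 37 C exposure; beta-lactamase read by LiveBLAzer fluorescence.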
Assay [7] is described as follows: p53 small molecule agonists, cell-based qHTS assay with rat liver microsomes (AID 1963578). The procedure, abridged:
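Metabolic activation by rat liver microsomes and NADPH, each 0.5 mg/mL final, added right after compounds to p53RE-bla reporter cells (4,000/well, plated 5 h earlier). 16 h at 37 C, then LiveBLAzer substrate for 2 h at room temperature in the dark; fluorescence read-out.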

The nature of assay [8]: p53 small molecule agonists, cell-based qHTS assay with human liver microsomes: qHTS cell viability counter screen (AID 1963579). Further: nearly all actives have a fitted effect of over 45% in size. Further: potency means the concentration at half of the fitted maximal effect. The procedure, abridged: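 Metabolic activation used human liver microsomes and NADPH, both 0.5 mg/mL final, over 16 hours at 37 C on p53RE-bla cells (4,000/well). Cytotoxicity measured by CellTiter-Glo luminescence, 30 min at room temperature.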

The nature of assay [9]: p53 small molecule agonists, cell-based qHTS assay with rat liver microsomes: qHTS cell viability counter screen (AID 1963580). Further: nearly all actives have a fitted effect of over 45% in size. In a few lines:
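In HCT-116 cells carrying a p53 response element-bla reporter, compounds were metabolically activated in situ by rat liver microsomes with NADPH over 16 h. Cell ATP content then served as the cytotoxicity measure.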

A short description of assay [10]: p53 small molecule agonists, cell-based qHTS assay: qHTS cell viability counter screen (AID 1963581). Further: nearly all actives have a fitted effect of over 45% in size. In a few lines: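 Following 5 h attachment, HCT-116 p53RE-bla cells took up compound for 16 h at 37 C; the reporter was read with B/G FRET substrate (2 h RT), and viability then via CellTiter-Glo ATP luminescence.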
The nature of assay [11]: p53 small molecule agonists, cell-based qHTS assay (AID 1963582; active means well fitted activation curve with a large enough effect in the signal ratio in the repeat runs, not every such curve was filed as active; the % refers to the signal ratio). The procedure, abridged:
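In this cell-based concentration-response screen, a p53 response element drives beta-lactamase; cells received DMSO-borne compounds after 5 h culture and were incubated a further 16 h before FRET substrate development.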

Assay [12] deals with 5-hydroxytryptamine receptor 2A (Homo sapiens) (UniProt P28223). Briefly: 5-hydroxytryptamine receptor 2A (HTR2A) small molecule antagonists, cell-based qHTS assay (AID 1963586). Further: nearly all actives have a fitted effect of over 45% in size. The procedure, abridged: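 Antagonist-mode intracellular calcium assay: DOI (4 nM) added after 5 min compound pre-incubation at room temperature to dye-loaded HTR2A-CHO cells. Fluorescence followed for 3 min, sampled every second.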

Assay [13] shares this target. Briefly: 5-hydroxytryptamine receptor 2A (HTR2A) small molecule agonists, cell-based qHTS assay (AID 1963587). Further: nearly all actives have a fitted effect of over 30% in size. In a few lines: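 HTR2A-CHO cells, plated 18 h at 37 C/5% CO2, dye-loaded 1 h at 37 C; compounds in DMSO added by pin tool (agonist mode). Intracellular calcium flux read as kinetic fluorescence on FDSS over 2 min at 1 s intervals.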
For assay [14], the target named is Muscarinic acetylcholine receptor M1 (Homo sapiens) (UniProt P11229). Briefly: Cholinergic receptor muscarinic 1 (CHRM1) small molecule antagonists, cell-based qHTS assay (AID 1963588). Further: nearly all actives have a fitted effect of over 40% in size. The procedure, abridged:
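CHRM1-CHO calcium-flux assay, antagonist mode. Cells were seeded 18 h, dye-loaded 1 h at 37 C and given compound for 5 min at RT, then acetylcholine was added at 50nM. FDSS fluorescence was read 3 min; 15 concentrations, three runs.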

The nature of assay [15]: cAMP Responsive Elements (CRE) small molecule agonists, cell-based qHTS assay (AID 1963590). In a few lines: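 A CRE-responsive beta-lactamase reporter in HEK 293T cells was used. Treatment ran 3 h at 37 C; detection used LiveBLAzer B/G FRET substrate for 2 h at room temperature.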
Assay [16] can be described thus: cAMP Responsive Elements (CRE) small molecule antagonists, cell-based qHTS assay (AID 1963591; active means well fitted inhibition curve with a large enough effect in the signal ratio in the repeat runs, not every such curve was filed as active; the % refers to the signal ratio). In a few lines: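 HEK293T cells carrying a CRE-driven beta-lactamase reporter receive compound and NKH477 (0.25 uM final) for 3 h. Fluorescence from LiveBLAzer B/G FRET substrate is read after 2 h at room temperature.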
For assay [17], the target named is Beta-2 adrenergic receptor (Homo sapiens) (UniProt P07550). Briefly: Adrenergic beta2 receptor (ADRB2) small molecule antagonists, cell-based qHTS assay (AID 1963592). Further: series mostly up to about 92 µM; nearly all actives have a fitted effect of over 50% in size. The procedure, abridged: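 Cells (CHO, stable ADRB2 overexpression) incubated 18-20hr at 37C; compounds added from DMSO; agonist mix (1nM isoproterenol, 100uM IBMX, 25uM Ro-20-1724) added; 0.5hr RT; d2-cAMP and anti-cAMP-cryptate added; 1hr RT; 665/615 nm read.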

Assay [18] concerns the target D(2) dopamine receptor (Homo sapiens) (UniProt P14416). Kind of assay: Dopamine D2 receptor (DRD2) small molecule agonists, cell-based qHTS assay (AID 1963594). Further: nearly all actives have a fitted effect of over 35% in size. In a few lines: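 HEK293 cells stably expressing DRD2 were cultured 24 h at 37 C, then given Ro20-1724 (0.1 mM final) and compounds for 10 min at room temperature. NKH477 (200nM) was then added for 30 min. cAMP was read by HTRF.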

Assay [19] has the same target. Kind of assay: Dopamine D2 receptor (DRD2) small molecule antagonists, cell-based qHTS assay (AID 1963595; active means well fitted inhibition curve with a large enough effect in the signal ratio in the repeat runs, with a control signal flat; the % refers to the signal ratio). The procedure, abridged: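 HEK293 cells stably expressing DRD2 were preincubated with 0.1 mM Ro20-1724, then with compound for 10 min at room temperature. Cells were stimulated with 200 nM NKH477 plus 12 nM quinpirole for 30 min, and cAMP was read by HTRF.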

Assay [20] has as its target Muscarinic acetylcholine receptor M1 (Homo sapiens) (UniProt P11229). Kind of assay: Cholinergic receptor muscarinic 1 (CHRM1) small molecule agonists, cell-based qHTS assay (AID 1963589). Further: nearly all actives have a fitted effect of over 35% in size. In a few lines: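 Measures agonist-induced intracellular calcium rise. Stable human CHRM1 CHO line, 1 h dye load at 37 C, compounds from DMSO, kinetic fluorescence read.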

Sequence of 5-hydroxytryptamine receptor 2A (Homo sapiens) (P28223 whole entry, looked up): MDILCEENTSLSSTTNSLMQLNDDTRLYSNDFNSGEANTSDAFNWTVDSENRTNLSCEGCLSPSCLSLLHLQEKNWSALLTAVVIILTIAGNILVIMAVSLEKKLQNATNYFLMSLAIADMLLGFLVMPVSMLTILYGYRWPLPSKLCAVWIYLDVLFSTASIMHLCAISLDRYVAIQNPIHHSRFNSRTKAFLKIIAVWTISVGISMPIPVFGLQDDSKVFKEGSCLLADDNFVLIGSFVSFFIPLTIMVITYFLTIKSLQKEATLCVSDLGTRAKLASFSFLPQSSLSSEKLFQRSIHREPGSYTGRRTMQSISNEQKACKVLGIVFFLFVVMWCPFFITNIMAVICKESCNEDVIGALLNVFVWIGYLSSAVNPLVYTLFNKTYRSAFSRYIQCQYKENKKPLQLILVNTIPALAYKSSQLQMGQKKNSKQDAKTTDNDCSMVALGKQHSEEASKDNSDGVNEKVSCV
Sequence of Muscarinic acetylcholine receptor M1 (Homo sapiens) (P11229 whole entry, looked up): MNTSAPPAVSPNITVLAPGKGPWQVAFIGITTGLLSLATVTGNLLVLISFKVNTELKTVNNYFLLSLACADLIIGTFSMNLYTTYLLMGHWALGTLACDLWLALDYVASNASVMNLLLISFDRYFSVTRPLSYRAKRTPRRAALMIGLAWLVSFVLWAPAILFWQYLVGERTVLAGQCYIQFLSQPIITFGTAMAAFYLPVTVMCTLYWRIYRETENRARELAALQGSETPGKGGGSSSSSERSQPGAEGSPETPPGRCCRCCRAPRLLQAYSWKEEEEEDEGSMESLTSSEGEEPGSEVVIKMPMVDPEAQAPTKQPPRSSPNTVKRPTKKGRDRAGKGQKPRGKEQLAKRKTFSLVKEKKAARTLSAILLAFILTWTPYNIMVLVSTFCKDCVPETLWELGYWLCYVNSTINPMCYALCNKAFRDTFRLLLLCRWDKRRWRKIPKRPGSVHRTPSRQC
Sequence of Beta-2 adrenergic receptor (Homo sapiens) (P07550 whole entry, looked up): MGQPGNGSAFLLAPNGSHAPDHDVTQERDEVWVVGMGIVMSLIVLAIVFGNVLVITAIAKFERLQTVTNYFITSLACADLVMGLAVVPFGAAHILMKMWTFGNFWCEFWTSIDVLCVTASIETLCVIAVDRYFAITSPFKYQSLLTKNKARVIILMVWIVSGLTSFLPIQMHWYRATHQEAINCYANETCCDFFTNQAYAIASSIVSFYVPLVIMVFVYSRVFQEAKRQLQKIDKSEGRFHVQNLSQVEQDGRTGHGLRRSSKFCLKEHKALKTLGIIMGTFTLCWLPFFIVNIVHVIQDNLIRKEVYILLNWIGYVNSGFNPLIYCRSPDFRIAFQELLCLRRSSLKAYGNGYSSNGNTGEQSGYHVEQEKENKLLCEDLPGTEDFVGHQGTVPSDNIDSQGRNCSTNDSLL
Sequence of Gonadotropin-releasing hormone receptor (Homo sapiens) (P30968 whole entry, looked up): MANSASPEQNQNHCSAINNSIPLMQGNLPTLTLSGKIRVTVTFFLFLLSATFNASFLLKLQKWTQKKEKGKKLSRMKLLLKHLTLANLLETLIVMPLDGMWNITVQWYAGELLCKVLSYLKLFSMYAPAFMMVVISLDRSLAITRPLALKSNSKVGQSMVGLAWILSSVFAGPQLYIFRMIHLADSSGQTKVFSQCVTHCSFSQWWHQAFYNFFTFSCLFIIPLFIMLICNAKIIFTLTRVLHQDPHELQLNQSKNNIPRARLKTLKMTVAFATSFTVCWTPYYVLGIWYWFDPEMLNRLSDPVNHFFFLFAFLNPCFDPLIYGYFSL
Sequence of KiSS-1 receptor (Homo sapiens) (Q969F8 whole entry, looked up): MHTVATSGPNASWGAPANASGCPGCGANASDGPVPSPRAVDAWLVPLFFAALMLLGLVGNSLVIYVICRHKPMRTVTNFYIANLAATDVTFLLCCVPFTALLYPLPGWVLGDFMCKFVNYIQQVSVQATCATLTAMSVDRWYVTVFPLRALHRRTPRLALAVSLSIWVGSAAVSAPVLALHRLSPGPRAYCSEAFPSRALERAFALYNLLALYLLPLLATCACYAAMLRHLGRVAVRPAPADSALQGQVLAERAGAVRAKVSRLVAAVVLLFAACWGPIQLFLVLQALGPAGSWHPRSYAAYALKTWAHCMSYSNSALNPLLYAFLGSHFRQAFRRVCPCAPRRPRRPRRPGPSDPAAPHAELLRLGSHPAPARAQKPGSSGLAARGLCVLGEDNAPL
Sequence of D(2) dopamine receptor (Homo sapiens) (P14416 whole entry, looked up): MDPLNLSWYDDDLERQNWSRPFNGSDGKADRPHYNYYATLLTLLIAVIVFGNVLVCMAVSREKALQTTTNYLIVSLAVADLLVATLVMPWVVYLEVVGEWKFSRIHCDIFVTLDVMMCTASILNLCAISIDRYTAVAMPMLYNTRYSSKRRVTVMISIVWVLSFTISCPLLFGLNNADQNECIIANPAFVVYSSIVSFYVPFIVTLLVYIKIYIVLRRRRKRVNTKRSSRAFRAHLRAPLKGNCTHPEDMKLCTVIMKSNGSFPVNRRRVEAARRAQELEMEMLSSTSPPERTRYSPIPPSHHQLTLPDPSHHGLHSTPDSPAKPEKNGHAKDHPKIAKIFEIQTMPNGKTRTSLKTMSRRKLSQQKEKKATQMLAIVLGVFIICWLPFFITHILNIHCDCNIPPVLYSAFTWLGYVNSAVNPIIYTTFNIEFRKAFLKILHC

As for `CCCCCCCCS(=O)(=O)Cl`, the Potency entry in assay [1], in [2], in assay [3], in [4], in [5] and in assay [6] was “inactive” in each case. Further, the Potency result in assay [7], in assay [8], in assay [9], in assay [10], in [11] and in assay [12] was “inactive” each time. For the same compound, the Potency entry in assay [13], in assay [14], in assay [15], in assay [16], in assay [17] and in assay [18] was “inactive” in each case. In addition, the Potency result in [19] is “inactive”.

In the case of `CC(O)CNCC(C)O` (stereo not given), the Potency result in [1], in assay [2], in assay [3], in assay [4], in assay [5] and in assay [6] was “inactive” in each case. For the same compound, the Potency result in assay [7], in assay [8], in [9], in [10], in assay [11] and in assay [12] was “inactive” throughout. In addition, the Potency result in assay [13], in assay [14], in [15], in [16], in assay [18] and in assay [19] was “inactive” in each case.

As for `Cc1ccc(C(=O)c2cc(O)c(O)c([N+](=O)[O-])c2)cc1`, the Potency is 30.6 µM (active) in [1]; 45.8 µM (active) and inactive in assay [8]. Besides, the Potency result in [2], in [3], in [4], in [5], in assay [6] and in assay [7] was “inactive” throughout. The Potency result in assay [9], in assay [10], in assay [11], in [12], in assay [13] and in assay [14] was “inactive” in each case. Also, the Potency entry in assay [20], in [17], in [18] and in assay [19] was “inactive” throughout.

Turning to `CCO[Si](OCC)(OCC)c1ccccc1`, the Potency entry in [1], in assay [2], in assay [3], in [4], in [5] and in [6] was “inactive” throughout. Moreover, the Potency result in assay [7], in assay [8], in assay [9], in assay [10], in assay [11] and in [12] was “inactive” each time. Further, the Potency entry in assay [13], in assay [14], in assay [15], in [16], in assay [17] and in [18] was “inactive” in each case. Also, in assay [19], the Potency entry was “inactive”.

On to `c1ccc2nccnc2c1`, for which the Potency result in assay [1], in assay [2], in assay [3], in assay [4], in assay [5] and in [6] was “inactive” each time. Also, the Potency result in [7], in [8], in [9], in assay [10], in assay [11] and in assay [12] was “inactive” each time. Further, the Potency result in assay [13], in assay [14], in [20], in assay [16], in assay [17] and in [18] was “inactive” in each case.

Regarding `NC(=O)NS(=O)(=O)c1ccc(Cl)cc1`, the Potency result in [1], in assay [2], in assay [3], in assay [4], in [5] and in [6] was “inactive” in each case. Moreover, the Potency entry in [7], in [8], in assay [9], in [10], in assay [11] and in [12] was “inactive” in each case. The Potency result in assay [13], in [14], in [15], in [16], in assay [17] and in assay [18] was “inactive” throughout. Moreover, the Potency entry in [19] is “inactive”.

In the case of `CC(C)(CC(=O)O)C(=O)O`, the Potency result in [1], in assay [2], in assay [3], in assay [4], in [5] and in assay [6] was “inactive” each time. Besides, the Potency entry in assay [7], in assay [8], in assay [9], in [10], in assay [11] and in [12] was “inactive” each time. Moreover, the Potency entry in [13], in [14], in [15], in [16], in assay [17] and in assay [18] was “inactive” throughout. Also, in assay [19], the Potency result was “inactive”.
